Sampled rows, rich in hits. Any-hit rate of the full collection: about 6.1%.
D3 antag: antagonists of human D3 dopamine receptor; P35462; D3R cells, DiscoveRx beta-arrestin luminescence, antagonist mode; stronger effect = lower value; max response, negative = inhibition, %; 2.5% of 360,000 active; in the data active means max response below about -50%; inconclusive means no clear call, values can overlap the other calls; further: on the % scale 0 is the no-effect control and ±100 the full control effect
Target sequence (P35462 whole entry, looked up): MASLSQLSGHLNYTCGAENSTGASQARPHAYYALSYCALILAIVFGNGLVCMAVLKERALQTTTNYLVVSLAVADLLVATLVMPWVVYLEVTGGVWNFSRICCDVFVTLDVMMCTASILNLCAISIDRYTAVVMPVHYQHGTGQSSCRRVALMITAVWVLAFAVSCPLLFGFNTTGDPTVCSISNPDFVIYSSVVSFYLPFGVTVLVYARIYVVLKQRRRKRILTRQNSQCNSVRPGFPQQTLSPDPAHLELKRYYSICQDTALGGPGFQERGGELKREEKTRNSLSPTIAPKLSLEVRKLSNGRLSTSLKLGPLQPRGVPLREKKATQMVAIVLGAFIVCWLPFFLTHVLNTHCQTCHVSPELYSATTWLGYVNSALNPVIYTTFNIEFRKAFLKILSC
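Cells plated overnight at 1500 cells/well, then exposed to library compounds with dopamine controls for 90 minutes at 37 degrees C. DiscoveRx reagent added for 30–60 minutes at room temperature; luminescence read, quantitative HTS format.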
D1 potentiator: enhances dopamine response at the human D1 receptor; P21728; HEK293 TREx D1 cells, calcium flux, dopamine EC20 potentiation; potentiation, % at 10 µM; 0.036% of 360,000 active; AID 504651; in the data active means potentiation above about 30%; further: 0% is about no effect
D3 ag: agonists of human D3 dopamine receptor; AID 652048; D3R DiscoveRx beta-arrestin cells, luminescence, 90 min; max activation, %; 0.58% of 410,000 active; in the data active means max activation above about 30%; further: 0% is about no effect
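Cells at 1500/well, incubated overnight, then treated with pinned compounds (dopamine as control) for 90 min at 37 degrees C. DiscoveRx reagent added for 30 - 60 minutes at room temperature; luminescence read.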
D1 antag: antagonists of human D1 dopamine receptor; P21728; HEK293 TREx D1 cells, calcium flux, dopamine EC80; stronger effect = lower value; activity change, negative = inhibition, % at 10 µM; 3.2% of 360,000 active; AID 504652; in the data active means activity change below about -30%; further: on the % scale 0 is the no-effect control and ±100 the full control effect
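Antagonism measured as reduced calcium response to an EC80 dopamine addition following 180 s compound pre-read; cells were inducible HEK293 Trex D1 plated overnight at 30 C, read kinetically at 1 cycle/sec.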
D1 agonist: human D1 receptor agonism; P21728; HEK293 T-REx D1 cells, calcium flux, agonist mode; activation, % at 2 µM; 1% of 360,000 active; in the data active means activation above about 30%; further: 0% is about no effect
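Inducible HEK293 T-REx D1 cells, force-coupled to calcium signalling, were plated at 4000 cells/well with tetracycline and held overnight at 30 C. After no-wash calcium dye loading, compound-evoked calcium rise over 180 s flagged agonists.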
An asterisk follows results filed as active; ? = inconclusive; nt = no result shown; ! = a repeat was not active.

SMILES	D3 antag	D1 potentiator	D3 ag	D1 antag	D1 agonist
Cc1nc(N2CCN(c3ccccc3O)CC2)c2c(-c3ccccc3)csc2n1	115	2	32*	13	1
COc1ccccc1N1CCN(S(=O)(=O)c2ccc(-c3ccno3)cc2OC)CC1	nt	-1	5	-7	-1
Cc1ccc(S/C=C\C(=O)c2ccccc2)cc1	-53*	-6	-28	7	4
Cc1ccc(C2C(C#N)=C(N)SC(N)=C2C#N)c(C)c1	?	-4	4	-22	51*
CN(C)CCNC(=O)c1ccc(-n2c(-c3ccccc3)cc3c2CCCC3)cc1	nt	-1	-10	-6	2
Cc1ccc(S(=O)(=O)c2cn(Cc3ccccc3)c3cc(N4CCCC4)c(F)cc3c2=O)cc1C	nt	-1	8	-15	-1
CCOC(=O)CSC1=C(C#N)C(c2ccccc2)C(C(C)=O)=C(C)N1 (stereo unspecified)	-10	1	5	-31*	0
O=[N+]([O-])c1ccccc1-c1ccc(CN2CCN(c3ccccc3)CC2)o1	-58*	-9	0	-33*	0
Cc1c(Cl)cccc1NS(=O)(=O)c1ccc2[nH]cc(C(=O)NC3CCCC3)c(=O)c2c1	nt	7	-1	-12	1
CC(C)c1ccc(CN2CCC(C(=O)NCc3cccnc3)CC2)cc1	-83*	-9	-5	-6	7
O=C(Cn1c(C(=O)NCc2ccco2)cc2sccc21)c1ccccc1	-6	-8	-8	-5	2
C[C@@H]1CN([C@H](C)CO)S(=O)(=O)c2ccc(Br)cc2O[C@H]1CN(C)C(=O)C1CCCCC1	-74*	nt	4	nt	nt
Cc1ccc(NC(=O)C2CCCN(S(=O)(=O)c3ccc4c(c3)CCCC(=O)N4)C2)cc1N(C)C (stereo unspecified)	nt	-5	1	-7	1
c1cc(CN2CCCCC2)cc(OCCCNc2nc3ccccc3s2)c1	-75*	nt	-80	nt	nt
Cn1ncc(C#N)c1NC(=O)C1CC(c2ccc(Cl)c(Cl)c2)=NO1 (stereo unspecified)	-2	-3	3	-25	14
CCCN(C(=O)CCn1cnc2onc(-c3ccc(F)cc3)c2c1=O)c1ccccc1C	nt	1	1	0	3
Cc1ccc(NC(=O)CSc2nccn2-c2ccccc2)cc1	nt	-2	-7	-15	11
CN(CCOc1ccc(Cl)cc1)CC(O)c1ccccc1 (stereo unspecified)	-52*	-5	-9	-6	33*
COc1ccc(S(=O)(=O)N2CCC(C(=O)NCc3cccnc3)CC2)cc1OC	7	22	-5	-52*	2
CC1CCN(C(=O)Cn2c(SCC(=O)Nc3ccc(F)cc3)nc3ccccc32)CC1	nt	0	1	-28	0
O=C(Cn1c(SCCOc2ccccc2Cl)nc2ccccc21)N1CCCCC1	nt	-1	3	0	10
Cc1ccc2c(c1)N(CCCC(=O)NCc1cccc(F)c1)C(=O)CO2	nt	-2	-10	-7	-3
Cc1cc(Sc2ncnc(N)c2[N+](=O)[O-])ncn1	-71*	-5	-27	-24	1
CC(C)[C@H]1C(=O)Nc2ccccc2N1C(=O)N[C@@H](Cc1ccccc1)C(=O)N[C@H](Cc1ccccc1)C(=O)O	-20	-1	-11	2	1
COc1ccc(-n2c(C)cc(C(=O)COC(=O)c3ccc(O)cc3O)c2C)cc1	55	4	44*	-19	3
SMILES	D3 antag	D1 potentiator	D3 ag	D1 antag	D1 agonist
Cc1ccc(C)c(NC(=O)Cn2nc(-c3ccccc3)nc2-c2ccccc2)c1	-12	-1	1	-33*	-1
CC(C)Cc1nn2c(=O)cc(COC(=O)c3ccc(NC(=O)C4CCCCC4)cc3)nc2s1	nt	0	-11	-4	0
COc1ccc(CC(=O)NCCN2CCCC2)cc1	-4	-5	-4	20	5
O=C(NCc1ccc(F)cc1)c1c(O)c2cccc3c2n(c1=O)CCC3	1	-4	6	2	1
COc1ccc(S(=O)(=O)N(CCCN2CCOCC2)Cc2cccc3ccccc23)cc1	-85*	-3	-20	-8	14
Cc1ccc(NC(=O)c2nc(S(=O)(=O)Cc3ccccc3)ncc2Cl)cc1	-86*	-21	-31	9	10
Cc1ccc(Cl)cc1N1CCN(C(=O)c2ccc3c(Cl)c4c(nc3c2)CCCC4)CC1	nt	1	2	15	2
CCCC(=O)NC(=S)c1c(C)n(C)n(-c2ccccc2)c1=O	72	3	38*	1	4
CC12CCC(=O)N1C(C(=O)N1CCN(c3ccccc3)CC1)CS2 (stereo unspecified)	1	-1	6	-16	3
N#Cc1c(Cl)nc(SCc2ccccc2)nc1-c1ccccc1	nt	-6	nt	-32*	2
CCOC(=O)c1c(S(=O)(=O)NCCc2cccs2)c(C)n(C)c1C	-21	-1	-3	-10	1
CCCCC1=CC2=C(c3ccco3)C(=O)C(C)(OC(=O)c3ccc(OC)cc3)C(=O)C2=CN1C1CCCCC1 (stereo unspecified)	-91*	1	-39	-13	9
O=C1c2cccc3cccc(c23)C(=O)N1CC1CCN(CC(O)COc2ccc3ccccc3c2)CC1 (stereo unspecified)	?	-9	-16	-14	6
Cc1cccc(Cn2c(CN3CCC(C(=O)NCCc4ccccc4)CC3)cc3ccccc32)c1	nt	-2	-17	-1	8
COc1cc(CN2CCN(c3cccc(C)c3C)CC2)cc(OC)c1O	?	-4	-38	-28	2
COCCCn1c(SCC(=O)Nc2ccccc2OC)nc2c(sc3ccccc32)c1=O	nt	0	-10	-3	5
COCC(C)NC(=O)c1ccc(CN2CCc3ccccc3C2)cc1 (stereo unspecified)	-68*	8	-11	46	2
CC(C)n1c(SCC(=O)c2ccc(F)cc2)nc2c(sc3ccccc32)c1=O	nt	-3	2	8	2
CCCCn1cc(S(=O)(=O)c2cc(C)ccc2C)c(=O)c2cc(F)c(F)cc21	nt	4	1	17	2
CC(=O)N1CCc2cc(Br)cc(S(=O)(=O)N3CCC(C(=O)Nc4ccc(C(C)C)cc4)CC3)c21	nt	-1	-4	6	7
CCNc1nc(-c2sc(NC(=O)C(C)(C)C)nc2C)c(-n2cc(-c3ccccc3)nn2)s1	180	nt	31*	nt	nt
CCCCOc1ccc(C2=NC(c3ccncc3)=Nc3ccc(OCC)cc3N2)cc1	nt	-1	-8	9	0
Cc1ccc2[nH]c3c(=O)n(CC(=O)Nc4ccccc4N4CCN(C)CC4)ncc3c2c1	-55*	-9	-18	10	1
CN1c2ccsc2C(O)=C(C(=S)Nc2ccccc2)S1(=O)=O	-72*	-2	1	nt	-1
Cc1cccc(-n2cc(-c3ccccc3)c3c(NC(C)C)ncnc32)c1	nt	3	-15	8	1
CCN1CCN(CCOc2cccc(Cl)c2Cl)CC1	?	-3	67*	0	20

From PubChem BioAssay
